From publication PMC7862700, “An all-to-all approach to the identification of sequence-specific readers for epigenetic DNA modifications on cytosine”

What was measured:
Assay in all cases: DAPPL (digital affinity profiling via proximity ligation, sequencing); 10 mM Tris-HCl pH 7.5, 50 mM NaCl, 1 mM DTT, 4% glycerol, room temperature, 30 min; GST-TFs on glutathione beads, 16-mer random dsDNA library, 0.1% formaldehyde crosslink after washing; high values mean tight binding
Settings in all cases: protein: recombinant; tags: N-terminal GST; dsDNA, one strand shown
FLI1 = target: T1, FLI1 (Homo sapiens, UniProt Q01543 1-452)
T1 sequence: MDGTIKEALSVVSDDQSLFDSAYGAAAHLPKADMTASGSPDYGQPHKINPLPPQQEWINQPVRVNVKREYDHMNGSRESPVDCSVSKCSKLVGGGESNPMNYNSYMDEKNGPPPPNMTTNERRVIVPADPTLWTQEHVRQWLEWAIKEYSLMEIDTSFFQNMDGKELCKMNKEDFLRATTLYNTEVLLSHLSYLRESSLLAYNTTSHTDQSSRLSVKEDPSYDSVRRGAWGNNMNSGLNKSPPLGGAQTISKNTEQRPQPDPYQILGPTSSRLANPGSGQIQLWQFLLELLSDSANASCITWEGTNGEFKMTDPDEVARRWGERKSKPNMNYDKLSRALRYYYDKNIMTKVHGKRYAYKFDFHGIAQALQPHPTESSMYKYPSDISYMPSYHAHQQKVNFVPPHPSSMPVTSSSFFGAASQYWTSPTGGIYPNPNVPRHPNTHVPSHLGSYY
Procedure, shortened: (§1)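 Pools were built from human transcription factors expressed in yeast as GST fusions, captured on glutathione beads and DNA-barcoded, along with a tag-only sample. Incubation with 200 nmole of a 16-mer random double-stranded DNA library lasted 30 min at room temperature in Tris/NaCl/DTT/glycerol buffer, and was followed by washing, 0.1% formaldehyde crosslinking, proximity ligation, PCR amplification and Illumina NextSeq500 sequencing. Binding signal is the quotient of each hexamer's read frequency for a factor and its frequency for the tag-only sample.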

ELK1 = target: T2, ELK1 (Homo sapiens, UniProt P19419 1-428)
T2 sequence: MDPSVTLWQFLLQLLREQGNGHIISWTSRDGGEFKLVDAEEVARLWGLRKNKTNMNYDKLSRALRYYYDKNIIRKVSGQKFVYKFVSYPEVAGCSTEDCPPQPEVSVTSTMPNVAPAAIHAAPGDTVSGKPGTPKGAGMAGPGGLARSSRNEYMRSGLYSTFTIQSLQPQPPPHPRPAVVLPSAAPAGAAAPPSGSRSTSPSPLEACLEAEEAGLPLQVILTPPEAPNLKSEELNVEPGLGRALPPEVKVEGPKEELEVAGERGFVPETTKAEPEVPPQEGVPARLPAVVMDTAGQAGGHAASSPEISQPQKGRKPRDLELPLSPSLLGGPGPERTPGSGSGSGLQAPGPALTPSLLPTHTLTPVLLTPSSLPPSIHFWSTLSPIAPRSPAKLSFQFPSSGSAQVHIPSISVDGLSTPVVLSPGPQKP
Procedure, shortened: as §1

GABPA = target: T3, GABPA (Homo sapiens, UniProt Q06546 1-454)
T3 sequence: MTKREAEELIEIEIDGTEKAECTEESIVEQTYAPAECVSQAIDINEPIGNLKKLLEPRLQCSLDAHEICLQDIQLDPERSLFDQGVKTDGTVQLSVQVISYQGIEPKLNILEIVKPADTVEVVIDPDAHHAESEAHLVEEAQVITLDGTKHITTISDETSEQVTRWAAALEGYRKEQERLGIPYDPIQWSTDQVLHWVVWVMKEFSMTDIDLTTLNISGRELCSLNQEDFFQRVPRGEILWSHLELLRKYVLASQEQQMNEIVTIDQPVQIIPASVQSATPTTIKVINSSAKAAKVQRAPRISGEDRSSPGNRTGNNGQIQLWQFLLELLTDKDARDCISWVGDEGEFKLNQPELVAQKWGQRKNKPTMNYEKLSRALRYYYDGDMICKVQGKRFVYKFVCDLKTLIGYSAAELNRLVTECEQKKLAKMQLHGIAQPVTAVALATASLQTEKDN
Procedure, shortened: as §1

ELF1 = ELF1 (Homo sapiens, UniProt P32519 1-619)
Procedure, shortened: as §1

SPI1 = SPI1 (Homo sapiens, UniProt P17947 1-270)
Procedure, shortened: as §1

SPIB = SPIB (Homo sapiens, UniProt Q01892 1-262)
Procedure, shortened: as §1

FEV = target: T4, FEV (Homo sapiens, UniProt Q99581 1-238)
T4 sequence: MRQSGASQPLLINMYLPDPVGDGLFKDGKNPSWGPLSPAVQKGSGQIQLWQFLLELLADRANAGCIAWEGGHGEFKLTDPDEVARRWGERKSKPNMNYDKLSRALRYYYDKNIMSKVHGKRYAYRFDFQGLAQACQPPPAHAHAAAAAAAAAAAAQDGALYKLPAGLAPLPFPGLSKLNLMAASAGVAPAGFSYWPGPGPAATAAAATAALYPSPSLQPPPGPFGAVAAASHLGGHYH
Procedure, shortened: as §1

ETV5 = ETV5 (Homo sapiens, UniProt P41161 1-510)
Procedure, shortened: as §1

ELF4 = ELF4 (Homo sapiens, UniProt Q99607 1-663)
Procedure, shortened: as §1

ETV2 = target: T5, ETV2 (Homo sapiens, UniProt O00321 1-342)
T5 sequence: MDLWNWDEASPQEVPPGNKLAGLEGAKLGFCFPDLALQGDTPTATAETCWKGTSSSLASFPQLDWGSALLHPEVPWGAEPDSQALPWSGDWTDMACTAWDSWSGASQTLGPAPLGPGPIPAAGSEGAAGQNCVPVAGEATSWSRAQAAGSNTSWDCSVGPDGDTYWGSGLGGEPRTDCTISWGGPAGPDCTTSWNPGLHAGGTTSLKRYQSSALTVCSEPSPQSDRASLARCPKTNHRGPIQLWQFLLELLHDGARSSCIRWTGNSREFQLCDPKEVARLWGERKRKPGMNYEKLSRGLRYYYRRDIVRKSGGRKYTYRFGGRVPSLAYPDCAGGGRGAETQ
Procedure, shortened: as §1

ELF3 = target: T6, ELF3 (Homo sapiens, UniProt P78545 1-371)
T6 sequence: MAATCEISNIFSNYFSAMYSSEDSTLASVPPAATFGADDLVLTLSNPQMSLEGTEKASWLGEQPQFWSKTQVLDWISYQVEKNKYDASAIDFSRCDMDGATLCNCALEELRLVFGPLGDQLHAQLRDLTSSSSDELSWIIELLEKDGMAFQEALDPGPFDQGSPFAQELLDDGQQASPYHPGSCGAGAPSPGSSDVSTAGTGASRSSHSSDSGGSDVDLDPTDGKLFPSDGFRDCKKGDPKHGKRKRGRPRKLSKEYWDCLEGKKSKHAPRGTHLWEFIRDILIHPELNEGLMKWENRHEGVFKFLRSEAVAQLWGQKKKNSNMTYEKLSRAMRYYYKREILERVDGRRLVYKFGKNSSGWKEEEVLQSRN
Procedure, shortened: as §1

ETV1 = ETV1 (Homo sapiens, UniProt P50549 1-477)
Procedure, shortened: as §1

ERF = target: T7, ERF (Homo sapiens, UniProt P50548 1-548)
T7 sequence: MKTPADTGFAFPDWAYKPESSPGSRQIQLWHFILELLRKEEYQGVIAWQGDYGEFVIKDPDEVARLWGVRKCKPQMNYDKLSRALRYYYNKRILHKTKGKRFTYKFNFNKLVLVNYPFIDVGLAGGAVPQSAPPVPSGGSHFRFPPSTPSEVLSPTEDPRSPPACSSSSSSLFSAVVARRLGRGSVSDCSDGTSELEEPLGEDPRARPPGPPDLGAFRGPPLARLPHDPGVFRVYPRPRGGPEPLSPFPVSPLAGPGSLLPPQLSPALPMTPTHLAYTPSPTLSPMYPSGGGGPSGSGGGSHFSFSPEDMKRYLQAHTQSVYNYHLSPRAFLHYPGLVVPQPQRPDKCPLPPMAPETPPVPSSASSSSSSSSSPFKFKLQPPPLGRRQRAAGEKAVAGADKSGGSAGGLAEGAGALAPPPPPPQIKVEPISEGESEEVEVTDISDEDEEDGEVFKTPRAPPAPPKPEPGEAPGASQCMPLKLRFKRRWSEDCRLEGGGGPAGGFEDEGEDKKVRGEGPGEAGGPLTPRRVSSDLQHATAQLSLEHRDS
Procedure, shortened: as §1

ETV3L = target: T8, ETV3L (Homo sapiens, UniProt Q6ZN32 1-361)
T8 sequence: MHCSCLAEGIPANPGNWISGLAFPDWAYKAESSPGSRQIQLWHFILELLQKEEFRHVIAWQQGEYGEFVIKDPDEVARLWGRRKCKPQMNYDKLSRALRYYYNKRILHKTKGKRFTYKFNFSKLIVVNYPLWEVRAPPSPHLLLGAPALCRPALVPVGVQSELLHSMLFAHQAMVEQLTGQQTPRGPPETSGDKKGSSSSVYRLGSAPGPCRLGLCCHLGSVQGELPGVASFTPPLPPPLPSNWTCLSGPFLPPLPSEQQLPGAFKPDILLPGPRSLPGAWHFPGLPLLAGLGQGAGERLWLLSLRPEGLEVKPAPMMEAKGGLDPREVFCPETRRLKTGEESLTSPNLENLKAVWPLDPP
Procedure, shortened: as §1

ETS2 = target: T9, ETS2 (Homo sapiens, UniProt P15036 1-469)
T9 sequence: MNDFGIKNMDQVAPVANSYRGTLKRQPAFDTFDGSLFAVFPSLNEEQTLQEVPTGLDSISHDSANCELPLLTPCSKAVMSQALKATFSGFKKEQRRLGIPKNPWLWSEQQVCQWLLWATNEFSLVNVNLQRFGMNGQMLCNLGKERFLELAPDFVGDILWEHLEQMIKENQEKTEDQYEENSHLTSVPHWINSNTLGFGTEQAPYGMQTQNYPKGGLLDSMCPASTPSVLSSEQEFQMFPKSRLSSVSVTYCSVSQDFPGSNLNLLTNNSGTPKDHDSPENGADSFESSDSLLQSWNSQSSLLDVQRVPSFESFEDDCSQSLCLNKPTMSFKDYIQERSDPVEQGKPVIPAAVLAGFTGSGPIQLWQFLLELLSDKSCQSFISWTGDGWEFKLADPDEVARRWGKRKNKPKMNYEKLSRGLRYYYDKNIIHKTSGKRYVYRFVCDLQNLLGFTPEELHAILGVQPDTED
Procedure, shortened: as §1

ETV7 = target: T10, ETV7 (Homo sapiens, UniProt Q9Y603 1-341)
T10 sequence: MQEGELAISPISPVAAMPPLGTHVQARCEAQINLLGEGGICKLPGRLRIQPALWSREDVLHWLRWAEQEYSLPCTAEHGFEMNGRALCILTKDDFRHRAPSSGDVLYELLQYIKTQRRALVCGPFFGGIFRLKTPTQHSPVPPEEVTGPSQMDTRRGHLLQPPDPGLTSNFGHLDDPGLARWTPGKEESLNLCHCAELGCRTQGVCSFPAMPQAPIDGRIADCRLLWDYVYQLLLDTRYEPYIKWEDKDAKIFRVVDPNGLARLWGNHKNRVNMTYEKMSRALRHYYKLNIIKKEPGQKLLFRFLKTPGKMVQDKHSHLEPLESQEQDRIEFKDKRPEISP
Procedure, shortened: as §1

ETV6 = ETV6 (Homo sapiens, UniProt P41212 1-452)
Procedure, shortened: as §1

Sequence of ETV6 (P41212 whole entry): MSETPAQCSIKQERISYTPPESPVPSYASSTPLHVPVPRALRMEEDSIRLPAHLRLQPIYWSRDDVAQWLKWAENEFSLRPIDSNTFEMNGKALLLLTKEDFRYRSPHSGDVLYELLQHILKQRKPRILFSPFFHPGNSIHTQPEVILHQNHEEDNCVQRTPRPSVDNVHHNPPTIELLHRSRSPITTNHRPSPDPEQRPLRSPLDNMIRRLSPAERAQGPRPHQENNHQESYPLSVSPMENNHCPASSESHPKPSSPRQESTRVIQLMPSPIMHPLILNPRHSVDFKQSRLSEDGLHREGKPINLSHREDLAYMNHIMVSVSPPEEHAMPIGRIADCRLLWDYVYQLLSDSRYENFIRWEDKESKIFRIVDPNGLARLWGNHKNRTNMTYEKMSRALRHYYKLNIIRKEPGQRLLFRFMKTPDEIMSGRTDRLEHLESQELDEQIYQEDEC
Sequence of ELF1 (P32519 whole entry): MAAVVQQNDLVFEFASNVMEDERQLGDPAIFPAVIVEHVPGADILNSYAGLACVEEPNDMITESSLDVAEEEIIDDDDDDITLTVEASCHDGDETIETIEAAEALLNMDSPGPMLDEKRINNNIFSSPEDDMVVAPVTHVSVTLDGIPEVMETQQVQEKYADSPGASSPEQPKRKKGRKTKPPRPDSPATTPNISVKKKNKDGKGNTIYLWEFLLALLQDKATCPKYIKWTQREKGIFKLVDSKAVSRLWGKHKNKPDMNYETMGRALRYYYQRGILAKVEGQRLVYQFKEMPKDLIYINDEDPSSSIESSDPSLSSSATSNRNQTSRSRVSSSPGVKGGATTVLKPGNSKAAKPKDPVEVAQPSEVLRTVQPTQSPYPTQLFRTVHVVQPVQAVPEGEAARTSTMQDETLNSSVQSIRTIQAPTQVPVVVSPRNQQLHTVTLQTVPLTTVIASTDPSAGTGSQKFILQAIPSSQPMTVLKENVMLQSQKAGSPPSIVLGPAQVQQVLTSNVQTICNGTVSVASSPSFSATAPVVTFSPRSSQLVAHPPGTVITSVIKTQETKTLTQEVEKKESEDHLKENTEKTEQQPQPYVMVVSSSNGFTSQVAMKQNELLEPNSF
Sequence of ELF4 (Q99607 whole entry): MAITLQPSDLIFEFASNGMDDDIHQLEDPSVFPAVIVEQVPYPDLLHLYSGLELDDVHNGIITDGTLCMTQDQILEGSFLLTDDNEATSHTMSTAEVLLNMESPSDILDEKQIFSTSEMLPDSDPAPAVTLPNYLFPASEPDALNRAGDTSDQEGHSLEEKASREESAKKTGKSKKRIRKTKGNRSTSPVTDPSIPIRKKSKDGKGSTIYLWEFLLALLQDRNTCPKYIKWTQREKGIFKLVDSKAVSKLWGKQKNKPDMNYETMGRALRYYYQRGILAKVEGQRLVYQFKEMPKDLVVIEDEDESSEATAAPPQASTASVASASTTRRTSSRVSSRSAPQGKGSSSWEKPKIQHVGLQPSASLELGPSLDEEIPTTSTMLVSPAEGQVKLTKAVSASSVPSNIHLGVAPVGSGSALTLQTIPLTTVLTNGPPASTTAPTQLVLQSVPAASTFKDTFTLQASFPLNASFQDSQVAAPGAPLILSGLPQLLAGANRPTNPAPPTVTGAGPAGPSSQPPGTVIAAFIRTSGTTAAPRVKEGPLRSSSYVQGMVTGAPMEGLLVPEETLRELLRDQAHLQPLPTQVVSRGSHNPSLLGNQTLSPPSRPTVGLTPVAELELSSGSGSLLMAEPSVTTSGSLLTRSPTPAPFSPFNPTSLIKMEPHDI
Sequence of SPIB (Q01892 whole entry): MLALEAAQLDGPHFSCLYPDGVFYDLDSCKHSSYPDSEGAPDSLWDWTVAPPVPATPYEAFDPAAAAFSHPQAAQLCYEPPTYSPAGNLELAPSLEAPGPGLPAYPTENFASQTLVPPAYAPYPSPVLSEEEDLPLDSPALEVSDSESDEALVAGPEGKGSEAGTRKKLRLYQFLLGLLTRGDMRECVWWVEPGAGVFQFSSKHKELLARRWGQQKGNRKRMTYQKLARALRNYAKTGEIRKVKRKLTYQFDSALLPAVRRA
Sequence of ETV1 (P50549 whole entry): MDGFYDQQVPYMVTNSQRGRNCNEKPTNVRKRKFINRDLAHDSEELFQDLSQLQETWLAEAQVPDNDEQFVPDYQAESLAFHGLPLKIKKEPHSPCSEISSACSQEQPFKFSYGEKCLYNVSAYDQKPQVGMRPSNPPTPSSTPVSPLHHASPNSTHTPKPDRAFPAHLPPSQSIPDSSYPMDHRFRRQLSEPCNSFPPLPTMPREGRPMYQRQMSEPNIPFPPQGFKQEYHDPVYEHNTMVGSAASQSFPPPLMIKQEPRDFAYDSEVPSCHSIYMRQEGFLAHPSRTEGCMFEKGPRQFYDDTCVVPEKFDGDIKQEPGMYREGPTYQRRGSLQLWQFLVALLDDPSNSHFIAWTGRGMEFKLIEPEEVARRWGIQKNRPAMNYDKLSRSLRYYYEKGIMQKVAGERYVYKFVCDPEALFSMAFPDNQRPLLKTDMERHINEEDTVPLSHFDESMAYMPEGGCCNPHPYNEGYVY
Sequence of ETV5 (P41161 whole entry): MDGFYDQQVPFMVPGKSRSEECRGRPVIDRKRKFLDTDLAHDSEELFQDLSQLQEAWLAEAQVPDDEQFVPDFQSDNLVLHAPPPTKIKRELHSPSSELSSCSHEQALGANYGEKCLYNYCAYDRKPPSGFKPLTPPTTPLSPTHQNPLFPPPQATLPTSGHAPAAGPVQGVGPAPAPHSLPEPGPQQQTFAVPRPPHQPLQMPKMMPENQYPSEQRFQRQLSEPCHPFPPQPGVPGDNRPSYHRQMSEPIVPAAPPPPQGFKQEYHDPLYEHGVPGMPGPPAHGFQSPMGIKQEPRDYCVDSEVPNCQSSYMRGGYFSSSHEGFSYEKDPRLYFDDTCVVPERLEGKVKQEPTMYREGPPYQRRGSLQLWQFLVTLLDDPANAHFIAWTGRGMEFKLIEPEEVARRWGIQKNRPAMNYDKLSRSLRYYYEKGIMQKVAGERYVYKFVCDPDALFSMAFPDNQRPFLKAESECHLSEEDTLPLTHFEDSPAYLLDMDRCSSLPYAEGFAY

Sequence: CTATCA
- binding signal (FLI1): 1.1 fold enrichment (6-mer frequency, TF over GST control)
- binding signal (ELK1): 1.06 fold enrichment (6-mer frequency, TF over GST control)
- binding signal (GABPA): 1.1 fold enrichment (6-mer frequency, TF over GST control)
- binding signal (ELF1): 1.05 fold enrichment (6-mer frequency, TF over GST control)
- binding signal (SPI1): 1.01 fold enrichment (6-mer frequency, TF over GST control)
- binding signal (SPIB): 1.05 fold enrichment (6-mer frequency, TF over GST control)
- binding signal (FEV): 1.02 fold enrichment (6-mer frequency, TF over GST control)
- binding signal (ETV5): 1.03 fold enrichment (6-mer frequency, TF over GST control)
- binding signal (ELF4): 1.15 fold enrichment (6-mer frequency, TF over GST control)
- binding signal (ETV2): 1.05 fold enrichment (6-mer frequency, TF over GST control)
- binding signal (ELF3): 1.02 fold enrichment (6-mer frequency, TF over GST control)
- binding signal (ETV1): 1 fold enrichment (6-mer frequency, TF over GST control)
- binding signal (ERF): 1.06 fold enrichment (6-mer frequency, TF over GST control)
- binding signal (ETV3L): 1.09 fold enrichment (6-mer frequency, TF over GST control)
- binding signal (ETS2): 1.04 fold enrichment (6-mer frequency, TF over GST control)
- binding signal (ETV7): 1.06 fold enrichment (6-mer frequency, TF over GST control)
- binding signal (ETV6): 1.03 fold enrichment (6-mer frequency, TF over GST control)
